Screening results from PubChem BioAssay.
Only some compounds are listed: those with a hit (about 0.77% of all), similar ones and a draw of the others.
m-calpain inh = inhibitors of pig calpain II, primary screen, biochemical, fluorogenic peptide substrate, 1536-well. purified calpain II, 30 min. 220,000 tested, 0.37% active. inhibition, % at 16 µM;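 active means inhibition above about 50%, limit read from the data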
zVAD death inh = inhibitors of zVAD-triggered necroptosis, primary screen, L929 cells. L929 zVAD necroptosis rescue, ATP luminescence, 24 h; with zVAD 60 µM. viability rescue, % at 10 µM. 220,000 tested, 0.38% active. AID 1377, 2008;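 active means activation, scaled between plate controls, above about 75%, limit read from the data; inactive means activation under that limit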;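 further: 0% = zVAD with DMSO and 100% = DMSO alone without zVAD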
TNF necrop inh = inhibitors of TNF-alpha triggered necroptosis, primary screen, cell-based, Jurkat FADD-/-, single concentration; Jurkat FADD-/- TNF necroptosis rescue, ATP luminescence, 24 h; 0 = TNF only, 100 = no-TNF cells; activation (protection from cell death), % at 10 µM; 220,000 tested, 0.068% active;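 active means activation, meaning protection from cell death, of at least 50% relative to plate controls; inactive means activation below 50%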;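 further: necroptosis triggered by 40 ng/mL TNF-alpha added together with compound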
HSV augment = enhancers of HSV replication in host cells, fold increase, host cell viability | HSV replication augmentation in cells | maximum fold increase | 220,000 tested, 0.005% active | AID 1956, 2009; in the data active means maximum fold increase above about 1.5; tested in PC3 cells
zVAD necrop conf = inhibitors of zVAD-triggered necroptosis in L929, confirmation, L929 cells, duplicate runs; shares compounds with zVAD death inh; L929 zVAD-induced necroptosis rescue, ATP luminescence, 24 h; activation (protection from necroptosis), % at 10 µM; 760 tested, 16% active;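 active means mean protection from necroptosis of at least 50% over duplicate tests; inactive means mean protection below 50%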;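 further: 0% = cells with zVAD alone and 100% = vehicle cells without zVAD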
An asterisk follows results filed as active; i = inactive; · = no result shown; ! = not active in a repeat.

SMILES | m-calpain inh | zVAD death inh | TNF necrop inh | HSV augment | zVAD necrop conf
COc1ccc(/C=C/CN2CCCC(CO)(Cc3cccc(Cl)c3)C2)cc1 (stereo unspecified) | -1.0 | -0.3 | 3.1 | i | ·
Cc1ccc(NC(=O)Nc2ccc3c(c2)OCO3)nc1 | 36.5 | 76.6* | 7.5 | i | 1.2
CC1=NN(c2ccccc2)C(=O)/C1=C\c1cc(C)n(-c2cccnc2)c1C | -10.4 | 0.3 | -1.6 | i | ·
CCOc1ccc2nc(NC(=O)C3CCN(S(=O)(=O)c4cnc[nH]4)CC3)sc2c1 | 1.5 | 83.2* | -0.1 | i | 10.4
O=C(O)c1ccccc1N/N=C\c1ccnc2ccccc12 | 16.0 | 0.2 | -2.7 | i | ·
COC(=O)CCc1c(C)[nH]c(C(=O)OCc2ccccc2)c1C | -6.0 | 76.5* | -1.4 | i | 1.0
Fc1ccccc1-c1nc2nc3ccccc3nc2n1CC1CCCO1 (stereo unspecified) | -0.6 | 0.3 | 1.4 | i | ·
CCC(C)c1ccc(O)c(NC(=S)NC(=O)c2cccnc2)c1 (stereo unspecified) | 5.2 | -1.0 | -7.4 | i | ·
O=C(Nc1ccc(Cl)c(Cl)c1)Nc1nccs1 | 0.3 | 0.8 | -12.7 | i | ·
C=CCOC(=O)C1=C(C)NC(SCC(=O)Nc2nccs2)=C(C#N)C1c1cccs1 (stereo unspecified) | -21.6 | 87.5* | 12.1 | i | 66.1*
O=C(C1=C(O)C(=O)N(c2ccccc2)C1c1ccc([N+](=O)[O-])cc1)c1cccs1 (stereo unspecified) | -105.3 | 0.1 | 1.0 | i | ·
O=C(CCl)N1c2ccccc2OCC1c1ccccc1 (stereo unspecified) | -2.6 | 90.1* | -15.1 | i | 2.8
CCN1CCN(Cc2ccc(NC(=O)c3cc(NC(=O)c4cnn(-c5ccccc5)c4N)cc(OC)c3)cc2C(F)(F)F)CC1 | -44.4 | 80.0* | -26.4 | i | 80.8*
COc1ccc(NC(=S)NCCCCCC(=O)C[N+](=O)[O-])cc1 | -18.1 | 4.6 | 0.6 | i | ·
O=C(CSc1nnnn1-c1ccc2c(c1)OCCO2)Nc1nc2c(s1)CCCC2 | 10.1 | 83.6* | 1.6 | i | 73.6*
Oc1ccc(/C=N/Nc2ncc(Br)cn2)c(O)c1 | 36.2 | 92.2* | 31.1 | i | 2.9
COc1ccc2nc(NC(=O)CCc3cc(OC)c(OC)c(OC)c3)sc2c1 | 13.2 | 87.7* | 6.0 | i | 4.1
Cc1cc(SCC(=O)OCC(=O)c2c(N)n(C)c(=O)n(C)c2=O)c(C)cc1Br | 3.4 | -0.5 | -0.1 | i | ·
Cn1c(N)c(C(=O)COC(=O)C2(c3ccc(Cl)cc3)CCCC2)c(=O)n(C)c1=O | 17.3 | 0.1 | -2.5 | i | ·
C(=N\Nc1nc2ccccc2s1)/c1ccccn1 | -3.9 | 31.1 | -21.2 | i | ·
O=C(CN1CCOCC1)Nc1nc2ccc(Br)cc2s1 | -8.9 | 77.0* | 4.3 | i | 15.9
C(=N/Nc1nccs1)/c1cccnc1 | 5.7 | 78.1* | 6.8 | i | 3.5
CCOC(=O)CCNCc1ccc(F)cc1 | 10.2 | -0.2 | -0.1 | i | ·
Cc1c(Cl)cn2c(=O)cc(CN3CCN(c4ccc(F)cc4)CC3)nc2c1Cl | -10.2 | 1.4 | -0.4 | i | ·
COc1ccc(C(=O)c2ccccc2)c(OCC(=O)NC2CC2)c1 | -1.1 | 1.1 | -1.1 | i | ·
SMILES | m-calpain inh | zVAD death inh | TNF necrop inh | HSV augment | zVAD necrop conf
COc1ccccc1Nc1nc(-c2ccccc2O)nc2ccccc12 | -40.8 | 75.9* | 2.1 | i | -0.5
O=C(Nc1ccccc1N1CCCC1)c1cc2ccccc2o1 | -6.6 | 0.5 | -1.3 | · | ·
CN(c1cccc(NC(=O)CSc2ccc(Cl)cc2)c1)S(C)(=O)=O | 8.3 | 75.3* | -7.3 | i | 2.8
CNc1nc(C)nc(N/N=C/c2ccccc2)n1 | -27.9 | 75.9* | 16.2 | i | 1.1
Cc1cc(C(=O)COc2cccc(-n3cnnn3)c2)c(C)n1-c1ccccc1 | 7.5 | 81.0* | -6.8 | i | 35.7
CCCNC(=O)/C=C/C(=O)O | 15.6 | 1.4 | 0.2 | i | ·
CC1=NN(c2ccccc2)C(=O)/C1=C\c1cc(C)n(-c2ccccc2)c1C | -1.2 | 87.8* | 2.8 | i | 2.3
COc1cccc(NC(=S)N(CCCN2CCOCC2)C(C)c2cc3ccccc3o2)c1 (stereo unspecified) | -14.0 | -0.9 | -0.3 | i | ·
Nc1ccc(Nc2nc(-c3cc4ccccc4oc3=O)cs2)cc1 | -36.1 | 79.9* | -5.9 | i | 3.7
O=C(/C=C\c1ccccc1)Nc1nccs1 | -7.1 | 103.2* | 23.9 | i | 6.5
Cc1ccc(C(=O)Nc2ncc(C)s2)o1 | 9.5 | 60.4 | 1.4 | i | ·
CN(c1cccc(NC(=O)c2ccc(C(C)(C)C)cc2)c1)S(C)(=O)=O | 0.6 | 77.2* | -1.9 | i | 36.3
CSc1sc(C(=O)NCC2CC2)cc1S(=O)(=O)C(C)C | -16.5 | 0.1 | 1.2 | i | ·
CCN1C(=O)/C(=C2/Sc3ccccc3N2CC)S/C1=N\c1ncn[nH]1 | -27.8 | 81.9* | -3.2 | i | 4.5
COC(CNC(=O)c1ccc2c(c1)ncn2-c1cccc(F)c1)OC | -37.3 | 75.7* | 1.2 | i | 37.5
COc1ccc2nc(NC(=O)C3CCN(S(=O)(=O)c4cccs4)CC3)sc2c1 | -56.6 | 78.6* | -0.3 | i | 30.6
N#CCc1ccc(NC(=O)/C=C/c2ccc([N+](=O)[O-])o2)cc1 | -144.3 | 84.6* | -12.7 | i | 0.5
CCN(CC)c1ccc(/C=N/Nc2nc3ccccc3[nH]2)cc1 | -3.9 | 49.8 | 7.5 | i | ·
CC(=O)NC1=NN(C(C)=O)C2(S1)C(=O)N(CC(C)C)c1ccc(C)cc12 (stereo unspecified) | -16.3 | 0.1 | -0.7 | i | ·
CCOC(=O)[C@@H]1[C@H]2COc3ccccc3[C@@H]2N2C(=O)N(c3ccc(C(F)(F)F)cc3)C(=O)[C@]12C | · | · | · | i | ·
O=S(=O)(Nc1ccc(-n2cccc2)cc1)c1ccc(Cl)c(Cl)c1 | 34.6 | 1.0 | 2.5 | i | ·
Cc1cc(C)n(CCC(=O)N/N=C/c2ccc(Br)c([N+](=O)[O-])c2)n1 | -4.8 | -0.2 | -3.7 | i | ·
Cc1ccc(CC2SC(N)=NC2=O)cc1 (stereo unspecified) | -22.1 | 83.4* | 2.7 | i | 2.7
COc1cc(/C=N/Nc2nc3ccccc3s2)cc([N+](=O)[O-])c1O | 31.1 | 76.0* | 24.6 | i | 0.7
Cc1ccc(Nc2nc(-c3ccc(O)c(O)c3)cs2)nc1 | -84.9 | 79.1* | -6.9 | i | 37.9
SMILES | m-calpain inh | zVAD death inh | TNF necrop inh | HSV augment | zVAD necrop conf
Nc1[nH]nc2nc(N3CCOCC3)nc(-c3ccccc3)c12 | 20.0 | 91.6* | 0.3 | i | 38.6
C(=N\Nc1nc2ccccc2[nH]1)/c1ccc2c(c1)OCO2 | 26.2 | 79.2* | 18.8 | i | 8.9
O=C(NC(=S)Nc1cccc(NC(=O)c2ccc(Cl)cc2Cl)c1)c1cccs1 | 17.4 | 77.3* | -0.7 | i | 34.5
COc1cc(C(=O)NCCNC(=O)C2CCCNC2=O)cc(OC)c1OC (stereo unspecified) | 13.3 | 0.4 | 1.2 | i | ·
CCOc1ccccc1NC(=O)Nc1cnccn1 | -35.4 | 80.3* | -2.1 | i | 1.6
COc1ccc(S(=O)(=O)N2c3ccccc3OCC2c2ccccc2)cc1 (stereo unspecified) | 23.0 | 0.1 | -17.5 | i | ·
NC(=O)C1CCN(CC(=O)N2N=CCC2c2ccccc2)CC1 (stereo unspecified) | -1.1 | 2.5 | 0.8 | i | ·
Cc1ccc(-c2c[n+](Cc3ccc(Cl)c(Cl)c3)c3n2CCC3)cc1 | -11.5 | 0.0 | 3.1 | · | ·
